Results: PubChem BioAssay (NCATS)
Results filed as inconclusive are left out. Entries that show only a call come without a potency. Unmarked numbers belong to inactive results. Calls of active or inactive are those of the source. Calls come from the whole dose curve; as a rule, active = well fitted curve in the direction sought with a large enough effect; inconclusive = small, poorly fitted or top-dose-only effect, or another doubt; inactive = no such curve, though single readings can be large; an effect the other way counts as inactive or inconclusive. Square brackets hold non-standard residues; d marks the D form. Peptide text beside a SMILES is read from it. dPhe(4-Cl) = N[C@H](Cc1ccc(Cl)cc1)C(=O)O; d2Nal = N[C@H](Cc1ccc2ccccc2c1)C(=O)O; dCit = NC(=O)NCCC[C@@H](N)C(=O)O; d3Pal = N[C@H](Cc1cccnc1)C(=O)O

Each molecule was assayed against Aldehyde dehydrogenase, mitochondrial (Homo sapiens) (UniProt P05091) (assay: qHTS for Inhibitors of the Aldehyde Dehydrogenase Family (ALDH2) Primary screen (AID 2061308; note: nearly all actives have a fitted effect of over 55% in size)). Conditions: ALDH2 enzyme inhibition qHTS, 1536-well; series mostly up to 56 µM.

Structure (SMILES) | Potency
COc1c(-c2ccc(O)cc2)cc(OC)c2c1oc1cc(O)c(OC3OC(CO)C(O)C3O)cc12 (configuration not stated) | inactive
CC1=C(CCC(C)CC(=O)O)[C@@]2(C)CCCC(C)(C)C2CC1=O (some centres not stated) | inactive
CC1=C2C(=O)C=C(CO)[C@@H]2[C@H]2OC(=O)[C@H](C)[C@@H]2[C@@H](O)C1 | inactive
CC1CCCC(O)CC(=O)c2c(O)cc(O)cc2CC(=O)O1 (configuration not stated) | inactive
CC(=O)O[C@@H]1C[C@H](O)[C@@]23CO[C@H](O)[C@]1(C)C2C[C@@H](O)[C@]1(C)C3C(=O)[C@H](OC(C)=O)[C@@]2(C)[C@H](c3ccoc3)C[C@H]3O[C@]321 (some centres not stated) | inactive
CCC(=O)OCC(=O)[C@@]1(OC(=O)CC)[C@@H](C)C[C@H]2[C@@H]3CCC4=CC(=O)C=C[C@]4(C)[C@@]3(F)[C@@H](O)C[C@@]21C | inactive
CCC(O)(C(=O)OCc1ccccc1NC(=O)CCC(=O)O)C(C)O (configuration not stated) | inactive
CCC(=O)N[C@@H]1Cc2ccccc2[C@H](c2ccccc2)C1 | inactive
CC1(C)CC[C@]2(C(=O)O[C@@H]3O[C@H](CO)[C@@H](O)[C@H](O)[C@H]3O)CC[C@]3(C)C(=CCC4[C@@]5(C)CC[C@H](O[C@@H]6O[C@H](C(=O)O)[C@@H](O[C@@H]7O[C@H](CO)[C@@H](O)[C@H](O)[C@H]7O)[C@H](O)[C@H]6O[C@@H]6O[C@H](CO)[C@@H](O)[C@H](O)[C@H]6O)C(C)(C)C5CC[C@]43C)C2C1 (some centres not stated) | inactive
C=C1C(O)CC2C(C(=O)O)=COC(O[C@@H]3O[C@H](COC(=O)c4ccc(O)cc4)[C@@H](O)[C@H](O)[C@H]3O)C12 (some centres not stated) | inactive
C[C@H]1CCN2C[C@]34C[C@@]5(C(=O)Nc6c5ccc5c6OC=CC(C)(C)O5)C(C)(C)C3C[C@]12C(=O)N4C (some centres not stated) | inactive
CC(=O)O[C@H]1[C@@]2(O)C[C@H](C)[C@H](OC(=O)c3ccccc3)[C@@H]2[C@@H](OC(=O)CO)[C@]2(OC(C)=O)C[C@H]3C(=O)C(C)(C)C[C@@H]3[C@@]1(C)[C@H]2OC(C)=O | inactive
CC(=O)O[C@@H]1C[C@@H](C)[C@](O)(CCC2=CC(=O)OC2)[C@@]2(C)CCCC(C)(C)C12 (some centres not stated) | inactive
O=C(Nc1ccn[nH]1)c1c(F)cccc1F | inactive
C[C@@H]1CC[C@]2(C(=O)O)CC[C@]3(C)C(=CCC4[C@@]5(C)C[C@@H](O)[C@@H](O)C(C)(C)C5CC[C@]43C)C2[C@]1(C)O (some centres not stated) | inactive
CC(O)C(=O)/C=C/C=C/C(=O)OC1C=C2COC(=O)C2(O)C2(C)CCCC(C)(C)C12 (configuration not stated) | inactive
C=C1C(=O)O[C@@H]2/C=C(\C)CC/C=C(\C)CC[C@@H]12 | inactive

Each molecule was assayed against Retinaldehyde dehydrogenase 3 (Homo sapiens) (UniProt P47895) (assay: qHTS for Inhibitors of the Aldehyde Dehydrogenase Family (ALDH1A3) Primary screen (AID 2061315)). Conditions: ALDH inhibition qHTS; series mostly up to 56 µM.

Structure (SMILES) | Potency | activity change, negative = inhibition
C[C@@H]1CCO[C@H]2Cn3cc(C(=O)NCc4ccc(F)cc4F)c(=O)c(O)c3C(=O)N12 | inactive | –
COc1ccccc1-c1c[nH]c2ncc(-c3cncc(C(=O)N(C)C)c3)cc12 | inactive | –
O=C(O)c1cccc(CN2C(=O)/C(=C(\c3ccccc3)c3ccc(Cl)cc3)c3ccccc32)c1 | inactive | –
COc1ccc(C2OCC3C(c4cc(OC)c5c(c4)OCO5)OCC23)cc1OC (configuration not stated) | inactive | –
COC1CC(O[C@H]2CC[C@@]3(C)C(=CC[C@]4(O)C3[C@H](O)[C@@H](O)[C@]3(C)[C@@H]([C@H](C)O)CC[C@@]34O)C2)OC(C)C1OC1CC(OC)C(OC2CC(OC)C(OC3OC(C)C(OC4OC(CO)C(O)C(O)C4O)C(OC)C3O)C(C)O2)C(C)O1 (some centres not stated) | inactive | –
COC(=O)/C=C/c1ccc(O[C@@H]2O[C@H](CO)[C@@H](O)[C@H](O)[C@H]2O)cc1 | inactive | –
C=C1C(OC2OCC(O)C(O)C2O)CC2C(C)(C)C(O)CCC2(C)C1CC/C(C)=C\CO (configuration not stated) | inactive | –
COC(=O)C(C)C1CCC2(C)C(=O)C=CC(C)(O)C2C1O (configuration not stated) | inactive | –
CCC(C)/C=C(C)/C=C/c1cc2c(cn1)C(=O)C(C)(OC(C)=O)C(O)=C2Cl (configuration not stated) | inactive | –
CC(=O)O[C@H]1[C@H](O[C@H]2[C@@H]3C=CO[C@@H](O[C@@H]4O[C@H](CO)[C@@H](O)[C@H](O)[C@H]4O)[C@@H]3[C@@]3(CO)O[C@@H]23)O[C@@H](C)[C@H](OC(=O)/C=C/c2ccccc2)[C@H]1OC(=O)/C=C/c1ccccc1 | inactive | –
[N-]=[N+]=N[C@]1(CO)O[C@@H](n2ccc(=O)[nH]c2=O)[C@@H](O)[C@@H]1O | inactive | –
CC1(C)CC[C@]2(C(=O)O[C@@H]3O[C@H](CO)[C@@H](O)[C@H](O)[C@H]3O)CC[C@]3(C)C(=CCC4[C@@]5(C)C[C@@H](O)[C@H](O)[C@](C)(C(=O)O)C5CC[C@]43C)C2C1O (some centres not stated) | inactive | –
Nc1nc2c(ncn2CCC(CO)CO)c(=O)[nH]1 | inactive | –
C[C@@H]1C[C@H](O)/C=C/[C@H](O)[C@@H](O)CC(=O)O1 | inactive | –
CC(=O)O[C@@H]1[C@@H](OC(=O)/C=C/c2ccccc2)[C@@H](OC(C)=O)[C@H](O[C@H]2[C@@H]3C=CO[C@@H](O[C@@H]4O[C@H](CO)[C@@H](O)[C@H](O)[C@H]4O)[C@@H]3[C@@]3(CO)O[C@@H]23)O[C@H]1C | inactive | –
CC1(C)C2CC=C(COC3OC(COC4OCC(O)(CO)C4O)C(O)C(O)C3O)C1C2 (configuration not stated) | inactive | –
CC(C)=CCC[C@](C)(O[C@@H]1O[C@H](CO[C@@H]2O[C@H](CO)[C@@H](O)[C@H](O)[C@H]2O)[C@@H](O)[C@H](O)[C@H]1O)C1CC[C@]2(C)[C@@H]1[C@H](O)CC1[C@@]3(C)CC[C@H](O[C@@H]4O[C@H](CO)[C@@H](O)[C@H](O)[C@H]4O[C@@H]4O[C@H](CO)[C@@H](O)[C@H](O)[C@H]4O)C(C)(C)[C@@H]3CC[C@]12C (some centres not stated) | inactive | –
CC(C)=CCC/C(C)=C/COCC1OC(n2ccc(=O)[nH]c2=O)C(O)C1O (configuration not stated) | inactive | –
O=S(=O)(O)c1ccc(Nc2ncnc3c2ncn3[C@@H]2O[C@H](CO)[C@@H](O)[C@H]2O)cc1 | inactive | –
CC1=CC(=O)CC(C)(C)C1CCC(C)O[C@@H]1O[C@H](CO)[C@@H](O)[C@H](O)[C@H]1O (some centres not stated) | inactive | –

Structure (SMILES) | Potency | activity change, negative = inhibition
C[C@@H]1O[C@@H](O[C@H]2[C@H](OC(=O)[C@]34CCC(C)(C)C[C@H]3C3=CCC5[C@@]6(C)C[C@H](O)[C@H](O[C@@H]7O[C@H](CO)[C@@H](O)[C@H](O)[C@H]7O)[C@@](C)(CO)C6[C@H](O)C[C@@]5(C)[C@]3(C)CC4)OC[C@H](O)[C@@H]2O)[C@H](O)[C@H](O)[C@H]1O[C@@H]1OC[C@@H](O)[C@H](O[C@@H]2OC[C@](O)(CO)[C@H]2O)[C@H]1O (some centres not stated) | – | 7.08% [at 11.2 µM]
CC(=O)N[C@H](Cc1ccc2ccccc2c1)C(=O)N[C@H](Cc1ccc(Cl)cc1)C(=O)N[C@H](Cc1cccnc1)C(=O)N[C@@H](CO)C(=O)N[C@@H](Cc1ccc(O)cc1)C(=O)N[C@H](CCCNC(N)=O)C(=O)N[C@@H](CC(C)C)C(=O)N[C@@H](CCCN=C(N)N)C(=O)N1CCC[C@H]1C(=O)N[C@H](C)C(N)=O (Ac-[d2Nal][dPhe(4-Cl)][d3Pal]SY[dCit]LRP[dA]-NH2) | inactive | –
Nc1nc2c(nc(Sc3ccc(Cl)cc3)n2[C@@H]2O[C@@H]3COP(=O)(O)O[C@H]3[C@H]2O)c(=O)[nH]1 | inactive | –
COc1c(-c2ccc(O)cc2)cc(OC)c2c1oc1cc(O)c(OC3OC(CO)C(O)C3O)cc12 (configuration not stated) | inactive | –
CC1=C(CCC(C)CC(=O)O)[C@@]2(C)CCCC(C)(C)C2CC1=O (some centres not stated) | inactive | –
CC1=C2C(=O)C=C(CO)[C@@H]2[C@H]2OC(=O)[C@H](C)[C@@H]2[C@@H](O)C1 | inactive | –
CC1CCCC(O)CC(=O)c2c(O)cc(O)cc2CC(=O)O1 (configuration not stated) | inactive | –
CC(=O)O[C@@H]1C[C@H](O)[C@@]23CO[C@H](O)[C@]1(C)C2C[C@@H](O)[C@]1(C)C3C(=O)[C@H](OC(C)=O)[C@@]2(C)[C@H](c3ccoc3)C[C@H]3O[C@]321 (some centres not stated) | inactive | –
CCC(=O)OCC(=O)[C@@]1(OC(=O)CC)[C@@H](C)C[C@H]2[C@@H]3CCC4=CC(=O)C=C[C@]4(C)[C@@]3(F)[C@@H](O)C[C@@]21C | inactive | –
CCC(O)(C(=O)OCc1ccccc1NC(=O)CCC(=O)O)C(C)O (configuration not stated) | inactive | –
CCC(=O)N[C@@H]1Cc2ccccc2[C@H](c2ccccc2)C1 | inactive | –
CC1(C)CC[C@]2(C(=O)O[C@@H]3O[C@H](CO)[C@@H](O)[C@H](O)[C@H]3O)CC[C@]3(C)C(=CCC4[C@@]5(C)CC[C@H](O[C@@H]6O[C@H](C(=O)O)[C@@H](O[C@@H]7O[C@H](CO)[C@@H](O)[C@H](O)[C@H]7O)[C@H](O)[C@H]6O[C@@H]6O[C@H](CO)[C@@H](O)[C@H](O)[C@H]6O)C(C)(C)C5CC[C@]43C)C2C1 (some centres not stated) | inactive | –
C=C1C(O)CC2C(C(=O)O)=COC(O[C@@H]3O[C@H](COC(=O)c4ccc(O)cc4)[C@@H](O)[C@H](O)[C@H]3O)C12 (some centres not stated) | inactive | –
C[C@H]1CCN2C[C@]34C[C@@]5(C(=O)Nc6c5ccc5c6OC=CC(C)(C)O5)C(C)(C)C3C[C@]12C(=O)N4C (some centres not stated) | inactive | –
CC(=O)O[C@H]1[C@@]2(O)C[C@H](C)[C@H](OC(=O)c3ccccc3)[C@@H]2[C@@H](OC(=O)CO)[C@]2(OC(C)=O)C[C@H]3C(=O)C(C)(C)C[C@@H]3[C@@]1(C)[C@H]2OC(C)=O | inactive | –
CC(=O)O[C@@H]1C[C@@H](C)[C@](O)(CCC2=CC(=O)OC2)[C@@]2(C)CCCC(C)(C)C12 (some centres not stated) | inactive | –
O=C(Nc1ccn[nH]1)c1c(F)cccc1F | inactive | –
C[C@@H]1CC[C@]2(C(=O)O)CC[C@]3(C)C(=CCC4[C@@]5(C)C[C@@H](O)[C@@H](O)C(C)(C)C5CC[C@]43C)C2[C@]1(C)O (some centres not stated) | inactive | –
CC(O)C(=O)/C=C/C=C/C(=O)OC1C=C2COC(=O)C2(O)C2(C)CCCC(C)(C)C12 (configuration not stated) | inactive | –
C=C1C(=O)O[C@@H]2/C=C(\C)CC/C=C(\C)CC[C@@H]12 | inactive | –
